PubChem BioAssay (NCATS)
Records with an inconclusive call do not appear. Activity calls are given as the source filed them. Calls come from the whole dose curve; as a rule, active = well fitted inhibition curve with a large enough effect; inconclusive = small, poorly fitted or top-dose-only effect; inactive = flat fitted curve, though single readings scatter.

How the values were obtained:
CRL-7250 = normal cell line; assay: Cytotoxic Profiling of Annotated Libraries Using Quantitative High-Throughput Screening (AID 1296008); conditions: Five cell lines viability, CellTiter-Glo ATP luminescence, 48-72 h; max response: hits give low values; for max response: % is set by controls: 0 for no effect and ±100 for the full control effect
How it was run: (§1)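 Cells exposed to compounds for 48 or 72 hr at 37 degrees Celsius. Viability read as ATP-coupled luminescence with CellTiter-Glo after 10 min at room temperature.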

HEK293 = assay: as above; conditions: Five cell lines viability, CellTiter-Glo ATP luminescence, 48-72 h; max response: hits give low values
How it was run: as §1

HaCat [1] = assay: as above; conditions: Five cell lines viability, CellTiter-Glo ATP luminescence, 48-72 h; max response: hits give low values
How it was run: as §1

KB-3-1 = assay: as above; conditions: Five cell lines viability, CellTiter-Glo ATP luminescence, 48-72 h; max response: hits give low values
How it was run: as §1

NIH3T3 = assay: as above; conditions: Five cell lines viability, CellTiter-Glo ATP luminescence, 48-72 h; max response: hits give low values
How it was run: as §1

HACAT [2] = assay: qHTS assay to identify novel small-molecules to repurpose for Merkel cell carcinoma treatment (AID 1296009); conditions: MCC and control cell lines, CellTiter-Glo viability, 72 h; at 44.8 µM (top of the series) unless noted
How it was run: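 Cells were treated for 72 hr at 37 degree celsius with compounds in 8- or 11-point dose response. Viability was read by CellTiter-Glo luminescence, normalized to no-cell (cytotoxicity) and DMSO controls.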

ICS = assay: qHTS profiling for inhibitors of Plasmodium falciparum proliferation (AID 504749);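 note: 0% = DMSO vehicle and full inhibition = artemisinin control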; conditions: P. falciparum in erythrocytes, SYBR Green DNA, 72 h; series mostly up to 28.7 µM
How it was run: (§2)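 P. falciparum-infected erythrocytes (0.3% parasitemia, 2.5% hematocrit) incubated with compound 72 h at 37 C, 5% CO2. Parasite DNA detected by SYBR Green after lysis, overnight at room temperature; normalised to 0.29 uM artemisinin and DMSO.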

JCK = assay: as above; conditions: P. falciparum in erythrocytes, SYBR Green DNA, 72 h; series mostly up to 28.7 µM
How it was run: as §2

N140 = assay: as above; conditions: P. falciparum in erythrocytes, SYBR Green DNA, 72 h; series mostly up to 28.7 µM
How it was run: as §2

P94_40 = assay: as above; conditions: P. falciparum in erythrocytes, SYBR Green DNA, 72 h; series mostly up to 28.7 µM
How it was run: as §2

PAD = assay: as above; conditions: P. falciparum in erythrocytes, SYBR Green DNA, 72 h; series mostly up to 28.7 µM
How it was run: as §2

PC15 = assay: as above; conditions: P. falciparum in erythrocytes, SYBR Green DNA, 72 h; series mostly up to 28.7 µM
How it was run: as §2

PC26 = assay: as above; conditions: P. falciparum in erythrocytes, SYBR Green DNA, 72 h; series mostly up to 28.7 µM
How it was run: as §2

PC49 = assay: as above; conditions: P. falciparum in erythrocytes, SYBR Green DNA, 72 h; series mostly up to 28.7 µM
How it was run: as §2

SC27B = assay: as above; conditions: P. falciparum in erythrocytes, SYBR Green DNA, 72 h; series mostly up to 28.7 µM
How it was run: as §2

TAB109 = assay: as above; conditions: P. falciparum in erythrocytes, SYBR Green DNA, 72 h; series mostly up to 28.7 µM
How it was run: as §2

TAB113 = assay: as above; conditions: P. falciparum in erythrocytes, SYBR Green DNA, 72 h; series mostly up to 28.7 µM
How it was run: as §2

TAB165 = assay: as above; conditions: P. falciparum in erythrocytes, SYBR Green DNA, 72 h; series mostly up to 28.7 µM
How it was run: as §2

W2 = assay: as above; conditions: P. falciparum in erythrocytes, SYBR Green DNA, 72 h; series mostly up to 28.7 µM
How it was run: as §2

Measured: max response
Note: nearly all actives have a fitted effect of over 60% in size.

C/C(=C\CCC(C)(C)O)CCO[C@@H]1O[C@H](CO[C@@H]2O[C@@H](C)[C@H](O)[C@@H](O)[C@H]2O)[C@@H](O)[C@H](O)[C@H]1O
inactive: CRL-7250 | HEK293 -3.15% | HaCat [1] | KB-3-1 4.26% | NIH3T3 | HACAT [2] inactive [at 17.4 µM]

O=C(/C=C/c1ccc(O)cc1)OC[C@H]1O[C@@H](O/C(=C\c2ccccc2)C(=O)O)[C@H](O)[C@@H](O)[C@@H]1O
inactive: CRL-7250 | HEK293 -7.06% | HaCat [1] | KB-3-1 | NIH3T3 4.52% | HACAT [2] inactive [at 17.4 µM]

COC1OC(OC)C(O)(CCC2(C)C(C)CCC3(C)C2CC(O)C(O)C32CO2)C1O (centres undefined)
inactive: CRL-7250 -2.11% | HEK293 1.57% | HaCat [1] | KB-3-1 5.15% | NIH3T3 | HACAT [2] inactive [at 17.4 µM]

NC(=O)NCCCC(NC(=O)Cc1ccccc1)C(=O)O (centres undefined)
inactive: CRL-7250 | HEK293 -0.44% | HaCat [1] | KB-3-1 3.03% | NIH3T3 3.99% | HACAT [2]

CC(=O)OCC1OC(OC2COC(OC3COC(OC4C(OC5C(CO)OC(OC6CCC7(C)C(CCC8(C)C7CC=C7C9CC(C)(C)CCC9(C(=O)OC9OC(CO)C(O)C(O)C9OC9OCC(OC%10OCC(O)(CO)C%10O)C(O)C9O)C(O)CC78C)C6(C)C)C(O)C5O)OCC(O)C4O)C(O)C3O)C(O)C2O)C(OC(=O)/C=C/c2ccccc2)C(O)C1OC(C)=O (centres undefined)
inactive: CRL-7250 2.77% | HEK293 -18.2% | HaCat [1] | KB-3-1 4.45% | NIH3T3 -0.042% | HACAT [2] inactive [at 4.96 µM]

O=C(O)Cn1nnc(-c2ccc(CN(CCCCOc3ccc(CN4CCCC4)cc3)CCc3ccccc3)cc2)n1
inactive: CRL-7250 | HEK293 -0.898% | HaCat [1] | KB-3-1 9.81% | NIH3T3 | HACAT [2]

CC1(C(=O)O)CCCC2(C)C3CCC4CC3(CCC12)CC4(O)CO (centres undefined)
inactive: CRL-7250 1.56% | HEK293 -16.5% | HaCat [1] | KB-3-1 5.7% | NIH3T3 0.753% | HACAT [2]

OC[C@H]1O[C@@H](O[C@H]2[C@H](O)[C@@H](CO)O[C@@H](OCc3ccccc3)[C@@H]2O[C@@H]2OC[C@](O)(CO)[C@H]2O)[C@H](O)[C@@H](O)[C@@H]1O
inactive: CRL-7250 -8.44% | HEK293 -1.87% | HaCat [1] | KB-3-1 7.58% | NIH3T3 1.27% | HACAT [2] inactive [at 17.4 µM]

C=CC(C)(O)CC/C=C(\C)C1CC=C(C)C(=O)O1 (centres undefined)
inactive: CRL-7250 | HEK293 -4.28% | HaCat [1] | KB-3-1 2.69% | NIH3T3 | HACAT [2]

COc1cc(C(C)=O)ccc1O[C@@H]1O[C@H](CO)[C@@H](O)[C@H](O)[C@H]1O
inactive: CRL-7250 -12.2% | HEK293 -0.593% | HaCat [1] | KB-3-1 6.72% | NIH3T3 0.808% | HACAT [2]

COC(=O)c1cc(OC)cc(OC)c1C(=O)c1c(OC)cc2c(c1O)C1CCC(O)C(C)(O2)O1 (centres undefined)
inactive: CRL-7250 | HEK293 0.585% | HaCat [1] | KB-3-1 | NIH3T3 | HACAT [2] inactive [at 17.4 µM]

O=C(OC1C=C(CO)C2C(OC3OC(CO)C(O)C(O)C3O)OC=CC12O)c1ccc(O)cc1 (centres undefined)
inactive: CRL-7250 4.89% | HEK293 -1.34% | HaCat [1] | KB-3-1 1.12% | NIH3T3 -4.5% | HACAT [2] inactive [at 17.4 µM]

O=C(O)[C@H]1Cc2ccccc2CN1
inactive: CRL-7250 1.62% | HEK293 4.72% | HaCat [1] | KB-3-1 0.759% | NIH3T3 4.47% | HACAT [2] inactive [at 4.96 µM]

COc1cnc(-n2cnc(C)n2)c2[nH]cc(C(=O)C(=O)N3CCN(C(=O)c4ccccc4)CC3)c12
inactive: CRL-7250 | HEK293 -12.9% | HaCat [1] | KB-3-1 | NIH3T3 | HACAT [2]

CCOC(=O)C(CCc1ccccc1)NC(C)C(=O)N1Cc2ccccc2CC1C(=O)O (centres undefined)
inactive: ICS | JCK | N140 | P94_40 | PAD | PC15 | PC26 | PC49 | SC27B | TAB109 | TAB113 | TAB165 | W2 | CRL-7250 -6.01% | HEK293 -4.89% | HaCat [1] -10.9% | KB-3-1 -4.78% | NIH3T3

Cc1onc(-c2ccccc2Cl)c1C(=O)N(C)c1ccc(Cl)cc1
inactive: CRL-7250 | HEK293 -12.8% | HaCat [1] | KB-3-1 4.59% | NIH3T3 | HACAT [2]

C/C=C/C(=O)OC1/C=C/C(O)C(OC(C)=O)CCC(=O)OC1C (centres undefined)
inactive: CRL-7250 -1.17% | HEK293 3.73% | HaCat [1] | KB-3-1 -2.1% | NIH3T3 | HACAT [2]

COCCN1CCC(C(=O)NO)(S(=O)(=O)c2ccc(Oc3ccc(OC(F)(F)F)cc3)cc2)CC1
inactive: CRL-7250 -0.582% | HEK293 -3.44% | HaCat [1] | KB-3-1 | NIH3T3 | HACAT [2]

COc1ccc(C2OCC3C(c4cc(OC)c5c(c4)OCO5)OCC23)cc1OC (centres undefined)
inactive: CRL-7250 3.22% | HEK293 1.08% | HaCat [1] | KB-3-1 -4.07% | NIH3T3 | HACAT [2] inactive [at 17.4 µM]

CC(C)(O)/C=C/C(=O)[C@](C)(O)[C@H]1[C@H](O)C[C@@]2(C)[C@@H]3CC=C4[C@@H](C=C(O[C@@H]5O[C@H](CO)[C@@H](O)[C@H](O)[C@H]5O)C(=O)C4(C)C)[C@]3(C)C(=O)C[C@]12C
inactive: CRL-7250 -3.34% | HEK293 -7.75% | HaCat [1] | KB-3-1 0.874% | NIH3T3 1.79% | HACAT [2] inactive [at 17.4 µM]

COc1cc(O)cc(C)c1C(=O)OC1C(CO)OC(n2ccc(=O)[nH]c2=O)C1OC(C)=O (centres undefined)
inactive: CRL-7250 | HEK293 2.97% | HaCat [1] | KB-3-1 8.59% | NIH3T3 -1.67% | HACAT [2] inactive [at 17.4 µM]

N#CN1CCC[C@@H](n2nc(-c3ccc(Oc4ccc(F)cc4F)cc3)c(C(N)=O)c2N)C1
inactive: CRL-7250 -1.33% | HEK293 -4.05% | HaCat [1] | KB-3-1 | NIH3T3 1.04% | HACAT [2]

CC(C)NC(=O)c1ccc(C#Cc2ccncc2)cn1
inactive: CRL-7250 -8.3% | HEK293 -19.1% | HaCat [1] | KB-3-1 | NIH3T3 | HACAT [2]

CC1(C)C(=O)CCC2(C)C1C(O)C=C1COC(=O)C12O (centres undefined)
inactive: CRL-7250 -15.2% | HEK293 -3.58% | HaCat [1] | KB-3-1 7.63% | NIH3T3 -3.93% | HACAT [2]

CC1(C)[C@H]2C[C@H](C/C=C\CCCC(=O)O)[C@@H](NC(=O)c3csc4ccc(O)cc34)[C@@H]1C2
inactive: CRL-7250 -1.76% | HEK293 4.16% | HaCat [1] | KB-3-1 | NIH3T3 | HACAT [2]

CC(C)=CCC[C@](C)(O[C@@H]1O[C@H](CO[C@@H]2O[C@@H](CO)[C@H](O)[C@H]2O[C@@H]2OC[C@@H](O)[C@H](O)[C@H]2O)[C@@H](O)[C@H](O)[C@H]1O)[C@H]1CC[C@]2(C)[C@@H]1[C@H](O)CC1[C@@]3(C)CC[C@H](O[C@@H]4O[C@H](CO)[C@@H](O)[C@H](O)[C@H]4O[C@@H]4O[C@H](CO)[C@@H](O)[C@H](O)[C@H]4O)C(C)(C)C3CC[C@]12C (some centres undefined)
inactive: CRL-7250 4.19% | HEK293 -1.64% | HaCat [1] | KB-3-1 8.39% | NIH3T3 4.58% | HACAT [2] inactive [at 9.27 µM]

C[C@@H]1CC[C@]2(C(=O)O[C@@H]3O[C@H](CO[C@@H]4O[C@H](CO)[C@@H](O[C@@H]5O[C@@H](C)[C@H](O)[C@@H](O)[C@H]5O)[C@H](O)[C@H]4O)[C@@H](O)[C@H](O)[C@H]3O)CC[C@]3(C)C(=CCC4[C@@]5(C)C[C@@H](O)[C@H](O)[C@@](C)(CO)C5CC[C@]43C)C2[C@H]1C (some centres undefined)
inactive: CRL-7250 -0.89% | HEK293 -0.975% | HaCat [1] | KB-3-1 3.97% | NIH3T3 1.43% | HACAT [2] inactive [at 9.27 µM]
